# In PubChem BioAssay (Tox21):
# Results filed as inconclusive are left out. Activity calls are given as the source filed them. Unless noted, calls come from the whole dose curve.
# Tested on: not listed separately
# Assay: Nuclear factor erythroid 2-related factor 2/antioxidant responsive element (Nrf2/ARE) small molecule agonists: qHTS cell viability counter screen in human keratinocytes (AID 1919968; active = well fitted cell-killing curve with a large enough effect in the repeat runs; note: nearly all actives have a fitted effect of over 55% in size)
# Conditions: KeratinoSens HaCaT ARE cells viability, CellTiter-Fluor, 24 h; series mostly up to 92.4 µM; activity change, negative = cytotoxicity: at the top concentration
# How it was run: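 Cells of the KeratinoSens line were plated at 1,500 per well and left for 5 h before compound transfer from DMSO stocks. After a 23 h incubation (37 C, 5% CO2), CellTiter-Fluor was added. Signal was taken as fluorescence intensity 1 h later.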
# % is set by controls: 0 for no effect and ±100 for the full control effect; potency is the fitted concentration of half-maximal effect.
Compound,"activity change, negative = cytotoxicity",Potency
CCCC(=O)O[C@]1(C(=O)CC)CC[C@H]2[C@@H]3CCC4=CC(=O)CC[C@]4(C)[C@H]3[C@@H](O)C[C@@]21C,1.49% [at 42.5 µM] (inactive),
CCC(=O)Oc1ccc2c(c1)CC[C@@H]1[C@@H]2CC[C@@]2(C)[C@H]1C[C@@H](OC(=O)CC)[C@@H]2OC(=O)CC,1.44% [at 42.5 µM] (inactive),
C[C@H](O)C(=O)Nc1c(I)c(C(=O)NC(CO)CO)c(I)c(C(=O)NC(CO)CO)c1I,0.941% [at 42.5 µM] (inactive),
CC1(C)CCC(C)(C)c2cc(NC(=O)c3ccc(C(=O)O)cc3)ccc21,0.54% [at 42.5 µM] (inactive),
O=C=NCc1cccc(CN=C=O)c1,3.98% [at 19 µM] (inactive),
CCCCC(=O)O[C@]1(C(=O)CO)CC[C@H]2[C@@H]3CCC4=CC(=O)CC[C@]4(C)[C@H]3[C@@H](O)C[C@@]21C,7.09% [at 42.5 µM] (inactive),
CC[C@H](NC(C)C)[C@H](O)c1ccc(O)c2[nH]c(=O)ccc12,0.547% [at 42.5 µM] (inactive),
O=[N+]([O-])c1ccc(CO)cc1,-7.96% (inactive),
CCN(CC)c1ccc(C=O)cc1,-0.725% (inactive),
O=c1[nH]c(=O)n([C@H]2O[C@H](CO)[C@@H](O)[C@@H]2O)cc1/C=C\Br,16.8% [at 42.5 µM] (inactive),
O=C(O)c1cc(O)c2c(c1)C(=O)c1cccc(O)c1C2=O,-15.2% (inactive),
CC(=O)Nc1ccc(N)cc1,-0.563% (inactive),
Nc1ccccc1O,-17.6% (inactive),
CCCCCCCCCC=O,2.11% (inactive),
CN1CCN(c2c(F)cc3c(=O)c(C(=O)O)cn4c3c2OCN4C)CC1,9.2% [at 19 µM] (inactive),
COc1ccc2sc(C(=O)Nc3nnn[nH]3)c(OC(C)C)c2c1,,27.2 µM (active)

# Tested on: not listed separately
# Assay: Nuclear factor erythroid 2-related factor 2/antioxidant responsive element (Nrf2/ARE) small molecule agonists: luciferase reporter gene qHTS assay in human keratinocytes (AID 1919969); note: nearly all actives have a fitted effect of over 35% in size
# Conditions: KeratinoSens HaCaT ARE-luciferase, luminescence, 24 h; series mostly up to 92.4 µM; activity, positive = activation: at the top concentration
Compound,"activity, positive = activation",Potency
c1cc2c3c(c1)ccc1cccc(c13)C2,0.987% (inactive),
CCOC(=O)N1CCC(Nc2ccc(Cl)cc2N)CC1,7.82% [at 42.5 µM] (inactive),
CCCCCC(=O)OCCc1ccccc1,4.05% (inactive),
COc1cc(C(C)C)ccc1C,17.4% [at 19 µM] (inactive),
CCCCCCCCCCOCC(O)CN (stereo unspecified),-37.9% [at 42.5 µM] (inactive),
CC(C)(Oc1ccc(Cl)cc1)C(=O)OCCCOC(=O)C(C)(C)Oc1ccc(Cl)cc1,-1.25% [at 42.5 µM] (inactive),
CCCCCCCC(=O)Oc1c(Br)cc(C#N)cc1Br,-0.449% (inactive),
O=C(C(Cl)Cl)N1CCOC12CCCCC2,16.3% (inactive),
COc1ccc(-c2coc3cc(O)ccc3c2=O)cc1,26.8% (inactive),
COc1ccc2nc(SCc3ncc(C)c(OC)c3C)[nH]c2c1,7.11% [at 42.5 µM] (inactive),
O=S(=O)(O)c1ccc(Cl)cc1,-14.3% (inactive),
CC(C)OC(=O)C(C)N(C(=O)c1ccccc1)c1ccc(F)c(Cl)c1 (stereo unspecified),21.4% (inactive),
CCOC(=O)c1c(N)sc2c1CCN(Cc1ccccc1)C2,0.375% [at 42.5 µM] (inactive),
CN(C)CCCCl,0.555% (inactive),
CCCCNc1c(C(=O)OCC)c(C)nc2c1cnn2CC,-11.1% [at 42.5 µM] (inactive),
C=C(C)C(=O)OC1CC(C)CC(C)(C)C1 (stereo unspecified),-8.08% (inactive),
Nc1cc(C(=O)O)ccc1Cl,-6.53% (inactive),
O=C(NC1CCN(CCc2c[nH]c3ccccc23)CC1)c1ccccc1,-6.99% [at 42.5 µM] (inactive),
O=C(O)CCCc1c[nH]c2ccccc12,-8.63% (inactive),
NC(CO)C(=O)NNCc1ccc(O)c(O)c1O (stereo unspecified),-13.1% [at 42.5 µM] (inactive),

Compound,"activity, positive = activation",Potency
CCN(CC)c1cccc(C)c1,7.74% (inactive),
CCCC(C)c1ccccc1O (stereo unspecified),14.9% (inactive),
CCO[Si](C)(CCCOCC1CO1)OCC (stereo unspecified),10% (inactive),
O=C(O)c1cn(C2CC2)c2cc(Cl)c(F)cc2c1=O,,13.3 µM (active)
CCCC(=O)O[C@]1(C(=O)CC)CC[C@H]2[C@@H]3CCC4=CC(=O)CC[C@]4(C)[C@H]3[C@@H](O)C[C@@]21C,-0.0345% [at 42.5 µM] (inactive),
CCC(=O)Oc1ccc2c(c1)CC[C@@H]1[C@@H]2CC[C@@]2(C)[C@H]1C[C@@H](OC(=O)CC)[C@@H]2OC(=O)CC,0.114% [at 42.5 µM] (inactive),
C[C@H](O)C(=O)Nc1c(I)c(C(=O)NC(CO)CO)c(I)c(C(=O)NC(CO)CO)c1I,4.74% [at 42.5 µM] (inactive),
CC1(C)CCC(C)(C)c2cc(NC(=O)c3ccc(C(=O)O)cc3)ccc21,-15.2% [at 42.5 µM] (inactive),
O=C=NCc1cccc(CN=C=O)c1,-9.19% [at 19 µM] (inactive),
CCCCC(=O)O[C@]1(C(=O)CO)CC[C@H]2[C@@H]3CCC4=CC(=O)CC[C@]4(C)[C@H]3[C@@H](O)C[C@@]21C,-4.22% [at 42.5 µM] (inactive),
CC[C@H](NC(C)C)[C@H](O)c1ccc(O)c2[nH]c(=O)ccc12,-8.44% [at 42.5 µM] (inactive),
O=[N+]([O-])c1ccc(CO)cc1,-0.389% (inactive),
CCN(CC)c1ccc(C=O)cc1,8.08% (inactive),
O=c1[nH]c(=O)n([C@H]2O[C@H](CO)[C@@H](O)[C@@H]2O)cc1/C=C\Br,5.17% [at 42.5 µM] (inactive),
O=C(O)c1cc(O)c2c(c1)C(=O)c1cccc(O)c1C2=O,-2.44% (inactive),
CC(=O)Nc1ccc(N)cc1,3.49% (inactive),
Nc1ccccc1O,,47.9 µM (active)
CCCCCCCCCC=O,-12.9% (inactive),
CN1CCN(c2c(F)cc3c(=O)c(C(=O)O)cn4c3c2OCN4C)CC1,-3.8% [at 19 µM] (inactive),
COc1ccc2sc(C(=O)Nc3nnn[nH]3)c(OC(C)C)c2c1,,24.2 µM (active)

# Molecular target: Gonadotropin-releasing hormone receptor (Homo sapiens) (UniProt P30968)
# Assay: Human gonadotropin-releasing hormone receptor (GnRHR) small molecule agonists, calcium flux assay in GnRHR-HEK293 cells (AID 1920063); note: nearly all actives have a fitted effect of over 35% in size
# Conditions: calcium flux fluorescence, agonist mode; series mostly up to 57.6 µM; activity change: at the top concentration
# How it was run: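 Compounds dissolved in DMSO are pin-transferred onto dye-loaded GnRHR-HEK293 cells, which were seeded 18 h before at 37 C/5% CO2. Calcium signal is read as fluorescence intensity at 1 s intervals for 3 min.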
# Sequence of Gonadotropin-releasing hormone receptor (Homo sapiens) (P30968 whole entry, looked up): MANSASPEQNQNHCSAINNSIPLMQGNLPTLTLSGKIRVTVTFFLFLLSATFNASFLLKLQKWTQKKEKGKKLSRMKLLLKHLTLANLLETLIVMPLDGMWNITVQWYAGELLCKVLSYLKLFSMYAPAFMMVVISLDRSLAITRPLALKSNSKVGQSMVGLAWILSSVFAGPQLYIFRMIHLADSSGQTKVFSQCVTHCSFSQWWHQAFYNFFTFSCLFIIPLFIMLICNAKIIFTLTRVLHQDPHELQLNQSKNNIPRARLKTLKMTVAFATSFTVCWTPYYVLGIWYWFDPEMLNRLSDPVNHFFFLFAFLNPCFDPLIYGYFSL
Compound,activity change,Potency
c1cc2c3c(c1)ccc1cccc(c13)C2,3.46% (inactive),
CCOC(=O)N1CCC(Nc2ccc(Cl)cc2N)CC1,"4.56% [at 26.4 µM, hits give high values] (inactive)",
CCCCCC(=O)OCCc1ccccc1,1.42% (inactive),
COc1cc(C(C)C)ccc1C,"0.369% [at 11.8 µM, hits give high values] (inactive)",
CCCCCCCCCCOCC(O)CN (stereo unspecified),"7.16% [at 26.4 µM, hits give high values] (inactive)",
CC(C)(Oc1ccc(Cl)cc1)C(=O)OCCCOC(=O)C(C)(C)Oc1ccc(Cl)cc1,"0.0112% [at 26.4 µM, hits give high values] (inactive)",
CCCCCCCC(=O)Oc1c(Br)cc(C#N)cc1Br,9.72% (inactive),
O=C(C(Cl)Cl)N1CCOC12CCCCC2,-0.934% (inactive),
COc1ccc(-c2coc3cc(O)ccc3c2=O)cc1,0.479% (inactive),
COc1ccc2nc(SCc3ncc(C)c(OC)c3C)[nH]c2c1,"6.84% [at 26.4 µM, hits give high values] (inactive)",
O=S(=O)(O)c1ccc(Cl)cc1,0.0403% (inactive),
CC(C)OC(=O)C(C)N(C(=O)c1ccccc1)c1ccc(F)c(Cl)c1 (stereo unspecified),-0.927% (inactive),
CCOC(=O)c1c(N)sc2c1CCN(Cc1ccccc1)C2,"-1.53% [at 26.4 µM, hits give high values] (inactive)",
CN(C)CCCCl,1.24% (inactive),
CCCCNc1c(C(=O)OCC)c(C)nc2c1cnn2CC,"5.22% [at 26.4 µM, hits give high values] (inactive)",
C=C(C)C(=O)OC1CC(C)CC(C)(C)C1 (stereo unspecified),-0.255% (inactive),
Nc1cc(C(=O)O)ccc1Cl,0.0096% (inactive),
O=C(NC1CCN(CCc2c[nH]c3ccccc23)CC1)c1ccccc1,"-0.0796% [at 26.4 µM, hits give high values] (inactive)",
O=C(O)CCCc1c[nH]c2ccccc12,0.309% (inactive),
NC(CO)C(=O)NNCc1ccc(O)c(O)c1O (stereo unspecified),"-1.62% [at 26.4 µM, hits give high values] (inactive)",

Compound,activity change,Potency
CCN(CC)c1cccc(C)c1,-0.0637% (inactive),
CCCC(C)c1ccccc1O (stereo unspecified),1.18% (inactive),
CCO[Si](C)(CCCOCC1CO1)OCC (stereo unspecified),1.05% (inactive),
O=C(O)c1cn(C2CC2)c2cc(Cl)c(F)cc2c1=O,"-0.942% [at 26.4 µM, hits give high values] (inactive)",
CCCC(=O)O[C@]1(C(=O)CC)CC[C@H]2[C@@H]3CCC4=CC(=O)CC[C@]4(C)[C@H]3[C@@H](O)C[C@@]21C,"0.416% [at 26.4 µM, hits give high values] (inactive)",
CCC(=O)Oc1ccc2c(c1)CC[C@@H]1[C@@H]2CC[C@@]2(C)[C@H]1C[C@@H](OC(=O)CC)[C@@H]2OC(=O)CC,"0.811% [at 26.4 µM, hits give high values] (inactive)",
C[C@H](O)C(=O)Nc1c(I)c(C(=O)NC(CO)CO)c(I)c(C(=O)NC(CO)CO)c1I,"-0.413% [at 26.4 µM, hits give high values] (inactive)",
CC1(C)CCC(C)(C)c2cc(NC(=O)c3ccc(C(=O)O)cc3)ccc21,"0.0154% [at 26.4 µM, hits give high values] (inactive)",
O=C=NCc1cccc(CN=C=O)c1,"-0.327% [at 11.8 µM, hits give high values] (inactive)",
CCCCC(=O)O[C@]1(C(=O)CO)CC[C@H]2[C@@H]3CCC4=CC(=O)CC[C@]4(C)[C@H]3[C@@H](O)C[C@@]21C,"15.2% [at 26.4 µM, hits give high values] (inactive)",
CC[C@H](NC(C)C)[C@H](O)c1ccc(O)c2[nH]c(=O)ccc12,,0.012 µM (active)
O=[N+]([O-])c1ccc(CO)cc1,-0.675% (inactive),
CCN(CC)c1ccc(C=O)cc1,-1.32% (inactive),
O=c1[nH]c(=O)n([C@H]2O[C@H](CO)[C@@H](O)[C@@H]2O)cc1/C=C\Br,"18.7% [at 26.4 µM, hits give high values] (inactive)",
O=C(O)c1cc(O)c2c(c1)C(=O)c1cccc(O)c1C2=O,4.43% (inactive),
CC(=O)Nc1ccc(N)cc1,-1.62% (inactive),
Nc1ccccc1O,-2.36% (inactive),
CCCCCCCCCC=O,-0.724% (inactive),
CN1CCN(c2c(F)cc3c(=O)c(C(=O)O)cn4c3c2OCN4C)CC1,"0.0141% [at 11.8 µM, hits give high values] (inactive)",
COc1ccc2sc(C(=O)Nc3nnn[nH]3)c(OC(C)C)c2c1,-0.726% (inactive),
